According to PubChem BioAssay AID1159580 (chemical genetic matrix, 2015):
Out of some 5,500 compounds screened, about 2,000 (36%) were called active. Another 18% or so got no clear call; they are omitted. Cut-off read from the data, not from the text of the source: active = normalized growth mostly below about 0.91 (no sharp cut-off); inconclusive = no clear call, values can overlap the other calls; inactive = mostly above about 0.92. The list shows a part of the results.

Assay: chemical genetic growth profiling, strain panel (AID 1159580);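 note: tested at 20 µM; growth read once vehicle control cultures reached saturation at 30 °C; 1 = growth at the plate median or of vehicle wells; lower values mean less growth of the strain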
Conditions: S. cerevisiae deletion strains, growth OD

Measured: normalized growth

CN1CCN(C(=O)OC2c3nccnc3C(=O)N2c2ccc(Cl)cn2)CC1 (centres undefined)
inactive: locus YAL021C, strain ccr4, stronger effect = lower value 1 | locus YAL026C, strain drs2, stronger effect = lower value 0.993 | locus YAL030W, strain snc1, stronger effect = lower value 0.997 | locus YBL061C, strain skt5, stronger effect = lower value 0.99 | locus YBR009C, strain hhf1, stronger effect = lower value 1.01 | locus YBR023C, strain chs3, stronger effect = lower value 0.991 | locus YBR171W, strain sec66, stronger effect = lower value 0.997 | locus YBR231C, strain swc5, stronger effect = lower value 0.979 | locus YBR279W, strain paf1, stronger effect = lower value 1.01 | locus YCL011C, strain gbp2, stronger effect = lower value 1 | locus YCL016C, strain dcc1, stronger effect = lower value 0.994 | locus YCL069W, strain vba3, stronger effect = lower value 1 | locus YCR088W, strain abp1, stronger effect = lower value 0.996 | locus YDL005C, strain med2, stronger effect = lower value 0.99 | locus YDL040C, strain nat1, stronger effect = lower value 0.981 | locus YDR001C, strain nth1, stronger effect = lower value 0.992 | locus YDR069C, strain doa4, stronger effect = lower value 0.991 | locus YDR137W, strain rgp1, stronger effect = lower value 0.998 | locus YDR159W, strain sac3, stronger effect = lower value 1.01 | locus YDR195W, strain ref2 0.959 | locus YDR297W, strain sur2, stronger effect = lower value 0.979 | locus YDR334W, strain swr1, stronger effect = lower value 0.983 | locus YDR335W, strain msn5, stronger effect = lower value 1 | locus YDR392W, strain spt3, stronger effect = lower value 1.02 | locus YEL003W, strain gim4, stronger effect = lower value 1 | locus YEL037C, strain rad23, stronger effect = lower value 0.994 | locus YEL061C, strain CIN8 (second series), stronger effect = lower value 0.993 | locus YER015W, strain faa2, stronger effect = lower value 0.99 | locus YER016W, strain bim1, stronger effect = lower value 1.01 | locus YER111C, strain swi4, stronger effect = lower value 1 | locus YER155C, strain BEM2 (second series), stronger effect = lower value 0.999 | locus YFR010W, strain ubp6, stronger effect = lower value 0.987 | locus YGL167C, strain pmr1, stronger effect = lower value 0.986 | locus YGL173C, strain kem1, stronger effect = lower value 0.976 | locus YGL227W, strain vid30, stronger effect = lower value 0.976 | locus YGL240W, strain doc1, stronger effect = lower value 1 | locus YGL253W, strain hxk2, stronger effect = lower value 0.994 | locus YHR013C, strain ard1, stronger effect = lower value 0.98 | locus YHR027C, strain rpn1, stronger effect = lower value 1 | locus YHR030C, strain SLT2, stronger effect = lower value 1.02 | locus YHR079C, strain IRE1, stronger effect = lower value 1.01 | locus YHR142W, strain chs7, stronger effect = lower value 1.01 | locus YJL092W, strain hpr5, stronger effect = lower value 0.984 | locus YJL095W, strain BCK1 (second series), stronger effect = lower value 0.97 | locus YJL095W, strain BCK1, stronger effect = lower value 1.01 | locus YJL115W, strain asf1, stronger effect = lower value 0.995 | locus YJL129C, strain trk1, stronger effect = lower value 0.956 | locus YJL154C, strain vps35, stronger effect = lower value 0.993 | locus YJL164C, strain tpk1, stronger effect = lower value 1.01 | locus YJL166W, strain qcr8, stronger effect = lower value 0.998 | locus YJL187C, strain SWE1, stronger effect = lower value 0.994 | locus YJR066W, strain TOR1, stronger effect = lower value 0.935 | locus YKL160W, strain elf1, stronger effect = lower value 0.984 | locus YKR026C, strain gcn3, stronger effect = lower value 0.988 | locus YKR091W, strain srl3, stronger effect = lower value 0.995 | locus YLL001W, strain dnm1, stronger effect = lower value 0.971 | locus YLL026W, stronger effect = lower value 1 | locus YLL041C, strain sdh2, stronger effect = lower value 1.01 | locus YLR027C, strain aat2, stronger effect = lower value 1 | locus YLR113W, strain HOG1, stronger effect = lower value 1 | locus YLR221C, strain rsa3, stronger effect = lower value 0.987 | locus YLR258W, strain gsy2, stronger effect = lower value 1.01 | locus YLR262C, strain YPT6 (second series), stronger effect = lower value 1 | locus YLR320W, strain mms22, stronger effect = lower value 1.01 | locus YLR342W, strain FKS1, stronger effect = lower value 0.995 | locus YLR357W, strain rsc2, stronger effect = lower value 0.978 | locus YLR370C, strain arc18, stronger effect = lower value 0.998 | locus YLR384C, strain iki3, stronger effect = lower value 0.994 | locus YML120C, strain ndi1, stronger effect = lower value 0.985 | locus YMR058W, strain fet3, stronger effect = lower value 1 | locus YMR125W, strain sto1, stronger effect = lower value 0.946 | locus YMR129W, stronger effect = lower value 1 | locus YMR205C, strain PFK2, stronger effect = lower value 0.99 | locus YMR231W, strain pep5, stronger effect = lower value 0.99 | locus YNL071W, strain lat1, stronger effect = lower value 1 | locus YNL183C, strain NPR1, stronger effect = lower value 0.957 | locus YNL209W, strain ssb2, stronger effect = lower value 1.01 | locus YNL248C, strain rpa49, stronger effect = lower value 0.989 | locus YNL322C, strain KRE1 (second series), stronger effect = lower value 0.976 | locus YNR049C, strain mso1, stronger effect = lower value 1 | locus YOR001W, strain rrp6, stronger effect = lower value 0.973 | locus YOR070C, strain gyp1, stronger effect = lower value 0.998 | locus YOR080W, strain dia2, stronger effect = lower value 0.987 | locus YOR083W, strain WHI5, stronger effect = lower value 0.983 | locus YOR106W, strain vam3, stronger effect = lower value 0.98 | locus YOR231W, strain MKK1, stronger effect = lower value 1.01 | locus YOR265W, strain rbl2, stronger effect = lower value 0.993 | locus YOR270C, strain vph1, stronger effect = lower value 0.967 | locus YOR290C, strain snf2, stronger effect = lower value 1.01 | locus YPL051W, strain arl3, stronger effect = lower value 0.988 | locus YPL078C, strain atp4, stronger effect = lower value 0.979 | locus YPL106C, strain sse1, stronger effect = lower value 1.05 | locus YPL240C, strain hsp82, stronger effect = lower value 1 | locus YPL256C, strain CLN2, stronger effect = lower value 1.01
